From PubChem BioAssay (Tox21) come the findings set out here.

Results filed as inconclusive are left out. A call without a number means that no potency is given here. Values without a mark were called inactive. Active and inactive are the calls of the source. Calls follow the shape of the dose curve; as a rule, active = well fitted cell-killing curve with a large enough effect in the repeat runs; inconclusive = weak or mixed curves, or effect the other way; inactive = flat fitted curve, though single readings scatter.

The assay in a line: qHTS assay to identify small molecule agonists of the TGF-beta/Smad signaling pathway - cell viability counter screen (AID 1346829). Also: top concentration of the series differs between compounds; nearly all actives have a fitted effect of over 45% in size. The note with it: SBE-bla HEK293T viability, CellTiter-Glo luminescence, 5 h; series mostly up to 76.8 µM. An excerpt: National Center for Advancing Translational Sciences [NCATS]
NIH Chemical Genomics Center [NCGC]
U.S. Environmental Protection Agency [EPA]
National Institutes of Environmental Health Sciences [NIEHS]
National Toxicology Program [NTP]
U.S. Food and Drug Administration [FDA]
Transforming growth factor beta (TGF-beta) superfamily consists of a large number of structurally related dimeric proteins that act as hormones or local mediators in regulating a wide range of biological functions. This superfamily includes TGF-betas themselves, the bone morphogenetic proteins (BMPs) and the activins. These ligands induce oligomerization of serine/threonine receptor kinases and phosphorylate the cytoplasmic signaling molecules of Smad protein family. CellSensor SBE-bla HEK 293T cell line (Life Technologies, Carlsbad, CA), responsive to TGF-beta was used to screen Tox21 10K compound library for identification of agonists/antagonists of the Smad signaling pathway. This cell line contains a beta-lactamase reporter gene under control of the Smad binding element (SBE) stably integrated into HEK 293T cells. Also cytotoxicity of the compounds was tested in parallel by measuring the cell viability using CellTiter-Glo assay system in the same wells.
Tox21 Assay Protocol Summary:
SBE-bla HEK 293T cells were dispensed at 4,000/well in 6 uL of assay medium into black wall/clear-bottom 1536-well plates using a Multidrop Combi (ThermoFisher Scientific, Waltham, MA) dispenser. After the assay plates were incubated at 37 C and 5% CO2 for an overnight, 23 nL of compounds dissolved in DMSO, positive controls or DMSO only was transferred to the assay plate by a Pintool station (Kalypsys, San Diego, CA). The assay plates were incubated at 37 C and 5% CO2 for 5 hr. One uL of LiveBLAzer B/G FRET substrate (Life Technologies) was added using a Flying Reagent Dispenser (FRD, Aurora Discovery, San Diego, CA) and the plates were incubated at room temperature for 2 hr. Fluorescence intensity (405 nm excitation, 460 nm and 530 nm emissions) was measured using an Envision plate reader (PerkinElmer, Shelton, CT). For cytotoxicity read, 4 uL of CellTiter-Glo reagent (Promega Corporation, Madison, WI) was added to each well of the assay plates using FRD. After 30min incubation at room temperature, the luminescence intensity was measured using ViewLux plate reader (PerkinElmer).
Background: qHTS replaces the single test concentration by a dilution series.
As for `CS(=O)(=O)Cl`, the Potency entry is “inactive”.

For the compound `BrCCc1ccccc1`, the Potency entry was “inactive”.

As to `C[C@]12C=CC(=O)C=C1CC[C@@H]1[C@@H]2CC[C@@]2(C)[C@H]1CC[C@]2(C)O`, the Potency entry is “inactive”.

Turning to `C#CCOC(=O)/C=C(C)/C=C/CC(C)CCCC(C)C` (stereo not given), the Potency entry is “inactive”.

Regarding `c1cncc([C@@H]2CCCCN2)c1`, the Potency entry is “inactive”.

Take `COC(=O)c1ccccc1CS(=O)(=O)NC(=O)Nc1nc(OC)cc(OC)n1`: the Potency entry was “inactive”.

Take `CCC1(c2ccccc2)CCC(=O)NC1=O` (stereo not given): the Potency result is “inactive”.

As for `COc1cc(CCN)cc(OC)c1OC`, the Potency entry is “inactive”.

`CCOP(=S)(OCC)SCCl`: the Potency result was “inactive”.

With `CNC(=O)Oc1cc(C)c(N(C)C)c(C)c1`, the Potency result was “inactive”.

Consider `Cc1ccc(-c2nc3ccc(C)cn3c2CC(=O)N(C)C)cc1`, for which the Potency result is “inactive”.

With `O=C(Cl)/C=C/C(=O)Cl`, the Potency entry was “inactive”.

With `CC1=C2[C@H]3OC(=O)[C@@H](C)[C@@H]3CC[C@@]2(C)C=CC1=O`, the Potency result is “inactive”.

Regarding `Brc1c(Br)c(Br)c(Br)c(Br)c1Br`, the activity change, negative = cytotoxicity is -6.42% [at 6.97 µM].

Consider `Oc1ccc2c3c1O[C@H]1[C@@H](O)C=C[C@H]4[C@@H](C2)NCC[C@@]341`, for which the Potency result was “inactive”.

For the compound `N#CN=C1SCCN1Cc1ccc(Cl)nc1`, the Potency entry was “inactive”.

For `CCCOC(=O)c1cncn1C(C)c1ccccc1` (stereo not given), the Potency entry is “inactive”.

With `N=C(N)[Se]`, the Potency result was “inactive”.

With `CCOP(=S)(OCC)Oc1ccc(Cl)cc1Cl`, the Potency entry was “inactive”.

As to `C=CCCC#N`, the Potency entry is “inactive”.

As for `CC(C)(C)C(=O)C(Cl)Cl`, the Potency entry was “inactive”.

On to `CCOC1Oc2ccc(OS(C)(=O)=O)cc2C1(C)C` (stereo not given), for which the Potency result was “inactive”.

On to `C[C@H](CN1CCOCC1)C(C(=O)N1CCCC1)(c1ccccc1)c1ccccc1`, for which the Potency result is “inactive”.

Turning to `O=C(Cl)c1ccccc1`, the Potency result was “inactive”.

With `c1ccc2c(c1)CCNC2`, the Potency entry was “inactive”.

For `CCN(CC)C1CCCCC1`, the Potency result was “inactive”.

Turning to `Clc1ccc(C(Cl)(Cl)Cl)cn1`, the Potency entry is “inactive”.

As to `CCC(=O)OC1(c2ccccc2)CCN(C)CC1`, the Potency result is “inactive”.

In the case of `CCNc1nc(NCC)nc(SC)n1`, the Potency entry was “inactive”.

Turning to `CCc1cc(OC)c(C[C@H](C)N)cc1OC`, the Potency result was “inactive”.

For `C=CC=O`, the Potency result was “inactive”.

Turning to `N#CN`, the Potency entry was “inactive”.

With `CCCC(C)C1(CC)C(=O)N=C(S)NC1=O` (stereo not given), the Potency result is “inactive”.

Turning to `CCC1(CC)C(=O)C=CNC1=O`, the Potency result is “inactive”.

With `Cc1ccc(Cl)c(O)c1`, the Potency entry was “inactive”.

With `Clc1cc2c(cc1Cl)Oc1cc(Cl)c(Cl)cc1O2`, the activity change, negative = cytotoxicity is 9.06% [at 0.29 µM].

On to `CC(C)(C)c1cc(O)ccc1O`, for which the Potency entry is “inactive”.

Regarding `C=C1CC[C@@]2(O)[C@H]3Cc4ccc(O)c5c4[C@@]2(CCN3CC2CC2)[C@H]1O5`, the Potency entry was “inactive”.

For the compound `CCOC(=O)c1ncn2c1CN(C)C(=O)c1c(I)cccc1-2`, the Potency entry is “inactive”.

On to `CC(C)(N)Cc1ccc(Cl)cc1`, for which the Potency entry is “inactive”.
